PubChem BioAssay (NCI)
Where “and” joins values, the source holds several entries; their conditions need not be identical. Equal values may be shown once. Compounds without any hit were thinned out: in the full panel of roughly 83,000, 20% have a hit.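 Values shown are percent growth following 48 h exposure of cells in 96-well plates to a single concentration of compound; below 10 was considered active.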 Calls of active or inactive are those of the source.

Key:
Experiment in all cases: NCI-60 one-dose screen, 48 h (100 = growth as untreated, 0 = no growth, -100 = all killed)
SF-539 CNS = test system: SF-539 CNS
UACC-257 melanoma = test system: UACC-257 melanoma
M14 melanoma = test system: M14 melanoma
NCI-H23 lung = test system: NCI-H23 lung
NCI-H226 lung = test system: NCI-H226 lung
NCI-H322M lung = test system: NCI-H322M lung
HOP-62 NSCLC = test system: HOP-62 NSCLC
NCI-H460 lung = test system: NCI-H460 lung
HOP-92 NSCLC = test system: HOP-92 NSCLC
NCI-H522 lung = test system: NCI-H522 lung
A549/ATCC NSCLC = test system: A549/ATCC NSCLC
786-0 renal = test system: 786-0 renal
COLO 205 colon = conditions: 10 µM unless noted
DU-145 prostate = test system: DU-145 prostate
K-562 leukemia = test system: K-562 leukemia
MALME-3M melanoma = test system: MALME-3M melanoma
MDA-MB-231 breast = test system: MDA-MB-231 breast
RXF 393 renal = test system: RXF 393 renal
SF-268 CNS = test system: SF-268 CNS
SF-295 CNS = test system: SF-295 CNS

Question: With `O=C(O)c1sccc1O` as the molecule, how does the growth (SF-539 CNS; 10 µM) read?
Answer: Its growth is 85.4% (inactive).

Question: What about the growth (SF-539 CNS; 100 µM) of the same molecule?
Answer: The growth was 23.5% (inactive).

Question: And the growth (UACC-257 melanoma; 10 µM)?
Answer: Its growth is 85.3% (inactive).

Question: And the growth (UACC-257 melanoma; 100 µM)?
Answer: The growth was 51.5% (inactive).

Question: And the growth (M14 melanoma; 10 µM)?
Answer: The growth was 85.5% (inactive).

Question: And the growth (M14 melanoma; 100 µM)?
Answer: Its growth is 7.02% (active).

Question: What does the source list for `COc1cc(-c2nccc3cc4c(cc23)OCO4)cc(OC)c1OC`?
Answer: growth (NCI-H23 lung; 10 µM unless noted): 56.9% (inactive) and 46.7% (inactive); growth (NCI-H226 lung; 10 µM unless noted): 62.9% (inactive) and 49.7% (inactive); growth (NCI-H322M lung; 10 µM unless noted): 66.1% (inactive) and 71.6% (inactive); growth (HOP-62 NSCLC; 10 µM unless noted): 38.1% (inactive) and 39.4% (inactive); growth (NCI-H460 lung; 10 µM unless noted): 18.1% (inactive) and 14.8% (inactive); growth (HOP-92 NSCLC; 10 µM unless noted): 58.3% (inactive); growth (NCI-H522 lung; 10 µM unless noted): -0.618% (active); growth (A549/ATCC NSCLC; 10 µM unless noted): 46.6% (inactive) and 38.9% (inactive); growth (786-0 renal; 10 µM unless noted): 38.6% (inactive) and 66.7% (inactive); growth (COLO 205 colon): 11.2% (inactive) and -13.8% (active); growth (DU-145 prostate; 10 µM unless noted): 51.9% (inactive) and 30.2% (inactive); growth (K-562 leukemia; 10 µM unless noted): 13.4% (inactive) and 21% (inactive); growth (MALME-3M melanoma; 10 µM unless noted): 62.2% (inactive) and 44.7% (inactive); growth (MDA-MB-231 breast; 10 µM unless noted): 40.3% (inactive) and 48.9% (inactive); growth (RXF 393 renal; 10 µM unless noted): 6.69% (active) and 22.1% (inactive); growth (SF-268 CNS; 10 µM unless noted): 43.8% (inactive) and 40.6% (inactive); growth (SF-295 CNS; 10 µM unless noted): 19.2% (inactive) and 15.7% (inactive); growth (SF-539 CNS; 10 µM unless noted): 19.9% (inactive) and 18.8% (inactive); growth (UACC-257 melanoma; 10 µM unless noted): 52.8% (inactive) and 39.3% (inactive)

Question: How did the growth (NCI-H23 lung; 10 µM) turn out when `CC#C[C@]1(O)CC[C@H]2[C@@H]3CCC4=CC(=O)CCC4=C3[C@@H](c3ccc4c(c3)OCO4)C[C@@]21C` was run?
Answer: The growth was 82.8% (inactive).

Question: What about the growth (NCI-H23 lung; 100 µM) of the same molecule?
Answer: The growth was -8.63% (active).

Question: And the growth (NCI-H226 lung; 10 µM)?
Answer: Its growth is 85.2% (inactive).

Question: And the growth (NCI-H226 lung; 100 µM)?
Answer: The growth was -21.7% (active).

Question: What about the growth (NCI-H322M lung; 10 µM) of the same molecule?
Answer: The growth was 90% (inactive).

Question: And the growth (NCI-H322M lung; 100 µM)?
Answer: Its growth is 7.01% (active).

Question: And the growth (HOP-62 NSCLC; 10 µM)?
Answer: Its growth is 81.3% (inactive).

Question: What about the growth (HOP-62 NSCLC; 100 µM) of the same molecule?
Answer: Its growth is -15.3% (active).

Question: What about the growth (NCI-H460 lung; 10 µM) of the same molecule?
Answer: The growth was 90.5% (inactive).

Question: And the growth (NCI-H460 lung; 100 µM)?
Answer: The growth was -45.9% (active).

Question: And the growth (HOP-92 NSCLC; 10 µM)?
Answer: The growth was 66.1% (inactive).

Question: What about the growth (HOP-92 NSCLC; 100 µM) of the same molecule?
Answer: Its growth is -33.2% (active).

Question: What about the growth (NCI-H522 lung; 10 µM) of the same molecule?
Answer: The growth was 62.4% (inactive).

Question: And the growth (NCI-H522 lung; 100 µM)?
Answer: The growth was -37.9% (active).

Question: And the growth (A549/ATCC NSCLC; 10 µM)?
Answer: Its growth is 66.7% (inactive).

Question: And the growth (A549/ATCC NSCLC; 100 µM)?
Answer: The growth was -19.7% (active).

Question: What about the growth (786-0 renal; 10 µM) of the same molecule?
Answer: Its growth is 69.5% (inactive).

Question: What about the growth (786-0 renal; 100 µM) of the same molecule?
Answer: Its growth is -30.5% (active).

Question: What about the growth (COLO 205 colon) of the same molecule?
Answer: The growth was 101% (inactive).

Question: What about the growth (DU-145 prostate; 10 µM) of the same molecule?
Answer: Its growth is 101% (inactive).

Question: What about the growth (DU-145 prostate; 100 µM) of the same molecule?
Answer: The growth was -13.9% (active).

Question: What about the growth (K-562 leukemia; 10 µM) of the same molecule?
Answer: Its growth is 83% (inactive).

Question: What about the growth (K-562 leukemia; 100 µM) of the same molecule?
Answer: Its growth is 1.72% (active).

Question: What about the growth (MALME-3M melanoma; 10 µM) of the same molecule?
Answer: Its growth is 97.8% (inactive).

Question: What about the growth (MALME-3M melanoma; 100 µM) of the same molecule?
Answer: Its growth is -29.8% (active).

Question: What about the growth (MDA-MB-231 breast; 10 µM) of the same molecule?
Answer: The growth was 62.1% (inactive).

Question: And the growth (MDA-MB-231 breast; 100 µM)?
Answer: Its growth is -42.9% (active).

Question: And the growth (RXF 393 renal; 10 µM)?
Answer: The growth was 69.5% (inactive).

Question: What about the growth (RXF 393 renal; 100 µM) of the same molecule?
Answer: Its growth is -50.7% (active).

Question: What about the growth (SF-268 CNS; 10 µM) of the same molecule?
Answer: The growth was 71.3% (inactive).

Question: What about the growth (SF-268 CNS; 100 µM) of the same molecule?
Answer: The growth was -4.41% (active).

Question: And the growth (SF-295 CNS; 10 µM)?
Answer: Its growth is 58.5% (inactive).

Question: And the growth (SF-295 CNS; 100 µM)?
Answer: Its growth is -41.1% (active).

Question: What about the growth (SF-539 CNS; 10 µM) of the same molecule?
Answer: The growth was 75% (inactive).

Question: What about the growth (SF-539 CNS; 100 µM) of the same molecule?
Answer: The growth was -58.8% (active).

Question: What about the growth (UACC-257 melanoma; 10 µM) of the same molecule?
Answer: Its growth is 90.1% (inactive).

Question: And the growth (UACC-257 melanoma; 100 µM)?
Answer: Its growth is -38.7% (active).

Question: What about the growth (M14 melanoma; 10 µM) of the same molecule?
Answer: The growth was 81.9% (inactive).

Question: What about the growth (M14 melanoma; 100 µM) of the same molecule?
Answer: Its growth is -53.8% (active).

Question: What does the source list for `COc1ccc(S(=O)(=O)N2CCOCC2)cc1NC(=O)c1[nH]c(C)c2c1CCCCC2=O`?
Answer: growth (NCI-H23 lung; 10 µM unless noted): 104% (inactive) and 59% (inactive); growth (NCI-H226 lung; 10 µM unless noted): 104% (inactive) and 62% (inactive); growth (NCI-H322M lung; 10 µM unless noted): 105% (inactive) and 64.6% (inactive); growth (HOP-62 NSCLC; 10 µM unless noted): 109% (inactive) and 33.8% (inactive); growth (NCI-H460 lung; 10 µM unless noted): 103% (inactive) and 75.9% (inactive); growth (HOP-92 NSCLC; 10 µM unless noted): 111% (inactive) and 27% (inactive); growth (NCI-H522 lung; 10 µM unless noted): 100% (inactive) and 40.9% (inactive); growth (A549/ATCC NSCLC; 10 µM unless noted): 97.2% (inactive) and 61.7% (inactive); growth (786-0 renal; 10 µM unless noted): 107% (inactive) and 93.4% (inactive); growth (COLO 205 colon): 113% (inactive) and 34.8% (inactive); growth (DU-145 prostate; 10 µM unless noted): 107% (inactive) and 81.5% (inactive); growth (K-562 leukemia; 10 µM unless noted): 105% (inactive) and 46.1% (inactive); growth (MALME-3M melanoma; 10 µM unless noted): 103% (inactive) and 53.9% (inactive); growth (MDA-MB-231 breast; 10 µM unless noted): 110% (inactive) and 44.6% (inactive); growth (RXF 393 renal; 10 µM unless noted): 109% (inactive) and 37.7% (inactive); growth (SF-268 CNS; 10 µM unless noted): 98.5% (inactive) and 72.1% (inactive); growth (SF-295 CNS; 10 µM unless noted): 100% (inactive) and 60.7% (inactive); growth (SF-539 CNS; 10 µM unless noted): 95.4% (inactive) and 43.6% (inactive); growth (UACC-257 melanoma; 10 µM unless noted): 101% (inactive) and 58.7% (inactive)
